PubChem BioAssay (NCI)
This is part of a sample that, as a whole, favours compounds with a hit. Of some 79,000 tested, about 15% had one in any assay. The source made the active and inactive calls. Rule as the data show it: active = growth inhibition above about 70%; inactive = the rest.

Columns and labels:
[1] = NCI Yeast Anticancer Drug Screen. Data for the rad52 strain (AID 147);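 also: 0% = growth of vehicle-treated control cultures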; settings: S. cerevisiae rad52 mutant growth inhibition, hits give high values
How it was run: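 Measured: yeast growth inhibition. System: strain with a defined DNA damage repair alteration. Reference: vehicle-treated control cultures.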

[2] = NCI Yeast Anticancer Drug Screen. Data for the mgt1 strain (AID 153); settings: S. cerevisiae mgt1 mutant growth inhibition, hits give high values
How it was run: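 After exposure of the mgt1 yeast mutant to compound, growth was measured and reported as inhibition compared with vehicle controls.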

[3] = NCI Yeast Anticancer Drug Screen. Data for the rad50 strain (AID 155);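 also: 0% = growth of vehicle-only cultures of the same strain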; settings: S. cerevisiae rad50 strain growth inhibition, hits give high values
How it was run: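 Inhibition values express reduced yeast growth in compound-treated cultures relative to vehicle-treated controls.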

[4] = NCI Yeast Anticancer Drug Screen. Data for the mec2-1 strain (AID 157); settings: S. cerevisiae mec2-1 strain, hits give high values
How it was run: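 Test agents were screened against the mec2-1 yeast strain, with defined DNA repair or cell cycle alteration. Growth was scored as inhibition against vehicle-only controls.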

[5] = NCI Yeast Anticancer Drug Screen. Data for the rad14 strain (AID 159);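 also: 0% = growth of vehicle-treated control cultures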; settings: S. cerevisiae rad14 strain growth inhibition, hits give high values
How it was run: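 A mutant yeast strain defective in DNA damage repair is treated with compound; inhibition of its growth is scored against untreated, vehicle-exposed cultures.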

[6] = NCI Yeast Anticancer Drug Screen. Data for the sgs1 mgt1 strain (AID 161);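 also: 0% = growth of cultures given vehicle only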; settings: S. cerevisiae sgs1 mgt1 strain, hits give high values
How it was run: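 Inhibition of yeast growth, normalised to vehicle-treated controls, is reported for a strain bearing genetic alterations in DNA damage repair.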

[7] = NCI Yeast Anticancer Drug Screen. Data for the CLN2oe strain (AID 163);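 also: 0% = growth of vehicle-only control cultures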; settings: S. cerevisiae CLN2oe strain, hits give high values
How it was run: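 Here, growth inhibition in a cell-cycle-altered yeast strain after compound exposure was quantified against vehicle control growth.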

[8] = NCI Yeast Anticancer Drug Screen. Data for the cln2 rad14 strain (AID 165);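 also: 0% = growth equal to vehicle treated cultures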; settings: S. cerevisiae cln2 rad14 strain, hits give high values
How it was run: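 Growth of compound-exposed yeast (cln2 rad14 genotype) measured and expressed as inhibition relative to vehicle.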

[9] = NCI Yeast Anticancer Drug Screen. Data for the wt2 strain (AID 169);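 also: 0% = growth of vehicle-treated yeast cultures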; settings: S. cerevisiae wt2 strain growth inhibition, hits give high values
How it was run: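 Genetically defined yeast strains from a DNA-repair/cell-cycle panel were used. Compound-exposed yeast growth was measured, and the inhibition was calculated relative to vehicle treatment.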

[10] = NCI Yeast Anticancer Drug Screen. Data for the mlh1 strain (AID 171);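 also: 0% = growth of vehicle-treated control cultures of the same strain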; settings: S. cerevisiae mlh1 strain growth inhibition, hits give high values
How it was run: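 Here the genetically defined yeast mutant is grown with each compound, and the extent to which its growth falls below that of vehicle-exposed cells is reported.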

[11] = NCI Yeast Anticancer Drug Screen. Data for the sgs1 strain (AID 173);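 also: 0% = growth of vehicle-only control cultures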; settings: S. cerevisiae sgs1 mutant, hits give high values
How it was run: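 Relative growth inhibition, referenced to vehicle, was determined in a yeast strain with a defined alteration affecting DNA damage repair or cell cycle control after compound exposure.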

[12] = NCI Yeast Anticancer Drug Screen. Data for the mlh1 rad18 strain (AID 175); settings: S. cerevisiae mlh1 rad18 strain growth inhibition, hits give high values
How it was run: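 In this whole-cell yeast screen, a strain with altered DNA damage repair is challenged with compound, and its growth is measured against matched vehicle-treated controls.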

[13] = NCI Yeast Anticancer Drug Screen. Data for the rad18 strain (AID 177); settings: S. cerevisiae rad18 mutant growth inhibition, hits give high values
How it was run: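 Screen uses a yeast strain with a defined lesion in DNA damage repair; compound effect is read as loss of growth compared to untreated vehicle cultures.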

[14] = NCI Yeast Anticancer Drug Screen. Data for the bub3 strain (AID 167); settings: S. cerevisiae bub3 mutant strain, hits give high values
How it was run: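 Steps: expose the mutant yeast strain to compound; grow alongside vehicle-treated cultures; measure growth; express inhibition against the vehicle cultures.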

[15] = at 5.0 µM (retest, dose inferred, filed as 0.5)
[16] = at 50.0 µM (retest, dose inferred, filed as 5.0)

Measured: growth inhibition

Cc1cc(CO)c(O)c(CNCc2cc(C)cc(CO)c2O)c1
inactive: [1]; at 1.2 µM 4% | [1]; at 3.7 µM 8% | [1]; at 11.0 µM 14% | [1]; at 33.0 µM 22% | [2]; at 1.2 µM -13% | [2]; at 3.7 µM -17% | [2]; at 11.0 µM -18% | [2]; at 33.0 µM -9% | [3]; at 1.2 µM 2% | [3]; at 3.7 µM 7% | [3]; [15] -25% | [3]; at 11.0 µM 2% | [3]; at 33.0 µM 19% | [4]; at 1.2 µM -14% | [4]; at 3.7 µM -7% | [4]; [15] -32% | [4]; at 11.0 µM -27% | [4]; at 33.0 µM -18% | [4]; [16] 42% | [5]; at 1.2 µM -16% | [5]; at 3.7 µM -29% | [5]; at 11.0 µM -42% | [5]; at 33.0 µM 35% | [6]; [15] -2% | [6]; [16] 22% | [7]; at 1.2 µM -10% | [7]; at 3.7 µM -24% | [7]; at 11.0 µM -25% | [7]; at 33.0 µM -14% | [8]; [15] -17% | [8]; [16] 48% | [9]; at 1.2 µM -8% | [9]; at 3.7 µM -11% | [9]; at 11.0 µM -12% | [9]; at 33.0 µM -8% | [10]; at 1.2 µM -27% | [10]; at 3.7 µM -30% | [10]; at 11.0 µM -13% | [10]; at 33.0 µM -7% | [11]; at 1.2 µM 3% | [11]; at 3.7 µM 8% | [11]; at 11.0 µM 9% | [11]; at 33.0 µM 40% | [12]; [15] 17% | [13]; at 1.2 µM 1% | [13]; at 3.7 µM -6% | [13]; at 11.0 µM -4% | [13]; at 33.0 µM 4%
active: [1]; at 100.0 µM 98% | [2]; at 100.0 µM 98% | [3]; [16] 88% | [3]; at 50.0 µM 89.5% | [3]; at 100.0 µM 98% | [4]; at 50.0 µM 77.2% | [4]; at 100.0 µM 98% | [5]; at 100.0 µM 97% | [6]; at 50.0 µM 90.6% | [7]; at 100.0 µM 98% | [8]; at 50.0 µM 72% | [9]; at 100.0 µM 98% | [10]; at 100.0 µM 98% | [11]; at 100.0 µM 99% | [12]; [16] 96% | [12]; at 50.0 µM 74.3% | [13]; at 100.0 µM 98%

Cc1cc(S(=O)(=O)/N=C(/NN)NNc2cccc(C(F)(F)F)n2)c(S)cc1Cl
inactive: [1]; at 1.2 µM 1% | [1]; at 3.7 µM -1% | [1]; at 11.0 µM -2% | [1]; at 33.0 µM -4% | [1]; at 100.0 µM 23% | [2]; at 1.2 µM -3% | [2]; at 3.7 µM -3% | [2]; at 11.0 µM -5% | [2]; at 33.0 µM 10% | [2]; at 100.0 µM 18% | [3]; at 1.2 µM 0% | [3]; at 3.7 µM -2% | [3]; [15] 1% | [3]; at 11.0 µM -3% | [3]; at 33.0 µM -3% | [3]; [16] 52% | [3]; at 50.0 µM -7.1% | [3]; at 100.0 µM 10% | [4]; at 1.2 µM 0% | [4]; at 3.7 µM 2% | [4]; [15] -7% | [4]; at 11.0 µM -3% | [4]; at 33.0 µM -7% | [4]; [16] 8% | [4]; at 50.0 µM 7.75% | [4]; at 100.0 µM 16% | [5]; at 1.2 µM -1% | [5]; at 3.7 µM -1% | [5]; at 11.0 µM 1% | [5]; at 33.0 µM -1% | [5]; at 100.0 µM 14% | [6]; [15] -10% | [6]; [16] 44% | [6]; at 50.0 µM 30.6% | [7]; at 1.2 µM 3% | [7]; at 3.7 µM 1% | [7]; at 11.0 µM -2% | [7]; at 33.0 µM -12% | [7]; at 100.0 µM 3% | [8]; [15] 4% | [8]; [16] 25% | [8]; at 50.0 µM 41.5% | [14]; at 1.2 µM 4% | [14]; at 3.7 µM 1% | [14]; [15] -4% | [14]; at 11.0 µM -3% | [14]; at 33.0 µM -4% | [14]; [16] 47% | [14]; at 50.0 µM -17.4% | [14]; at 100.0 µM 12% | [10]; at 1.2 µM -3% | [10]; at 3.7 µM -2% | [10]; at 11.0 µM -4% | [10]; at 33.0 µM -5% | [10]; at 100.0 µM 19% | [11]; at 1.2 µM -1% | [11]; at 3.7 µM 1% | [11]; at 11.0 µM -2% | [11]; at 33.0 µM -1% | [11]; at 100.0 µM 25% | [12]; [15] 21% | [12]; [16] 52% | [12]; at 50.0 µM 19.6% | [13]; at 1.2 µM 0% | [13]; at 3.7 µM -1% | [13]; at 11.0 µM -6% | [13]; at 33.0 µM -3% | [13]; at 100.0 µM 16%
